Laboratory results taken from PubChem BioAssay (Tox21).
Where “and” joins values, the source holds several entries; their conditions need not be identical. Equal entries are not always repeated. Records with an inconclusive call do not appear. Some compounds were tested as several samples or in several runs, with calls that do not always agree. Calls of active or inactive are those of the source. Unless noted, the call rests on the fitted dose curve; in most records, active means well fitted curve in the direction sought with a large enough effect in the repeat runs; inconclusive means weak or mixed curves; inactive means no such curve, though single readings can be large; an effect the other way counts as inactive or inconclusive.

What was measured:
[1] = target: Thyrotropin receptor (Homo sapiens) (UniProt P16473); test: qHTS assay to identify small molecule agonists of the thyroid stimulating hormone receptor (TSHR) signaling pathway (AID 1224843; calls by dose curve; further: nearly all actives have a fitted effect of over 45% in size)
Chain of Thyrotropin receptor (Homo sapiens) (P16473 whole entry, looked up): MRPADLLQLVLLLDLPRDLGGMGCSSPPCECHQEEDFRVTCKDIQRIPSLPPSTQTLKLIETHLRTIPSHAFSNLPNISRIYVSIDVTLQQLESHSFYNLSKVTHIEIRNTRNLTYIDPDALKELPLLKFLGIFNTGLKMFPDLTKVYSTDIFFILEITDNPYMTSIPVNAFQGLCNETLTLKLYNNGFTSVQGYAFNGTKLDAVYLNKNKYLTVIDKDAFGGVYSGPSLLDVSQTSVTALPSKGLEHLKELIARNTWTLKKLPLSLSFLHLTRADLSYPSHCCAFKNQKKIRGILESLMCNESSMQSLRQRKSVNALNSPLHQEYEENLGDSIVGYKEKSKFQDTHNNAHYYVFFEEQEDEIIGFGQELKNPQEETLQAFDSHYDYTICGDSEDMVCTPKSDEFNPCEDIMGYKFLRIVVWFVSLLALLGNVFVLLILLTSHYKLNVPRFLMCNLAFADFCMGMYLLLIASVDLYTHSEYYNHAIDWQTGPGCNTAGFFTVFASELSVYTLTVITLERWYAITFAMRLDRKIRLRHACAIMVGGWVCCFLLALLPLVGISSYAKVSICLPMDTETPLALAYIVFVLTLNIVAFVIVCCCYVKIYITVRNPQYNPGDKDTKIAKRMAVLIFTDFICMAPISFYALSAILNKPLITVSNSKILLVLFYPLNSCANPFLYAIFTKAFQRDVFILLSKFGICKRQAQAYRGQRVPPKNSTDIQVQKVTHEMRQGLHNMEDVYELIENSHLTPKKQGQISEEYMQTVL
Procedure, shortened: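 Cell line HEK293 with TSHR; density 800/well. Exposure 30 min RT. Readout HTRF cAMP (cAMP-d2/anti-cAMP-cryptate), 1 h RT before reading.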

[2] = qHTS assay to identify small molecule agonists of the hypoxia (HIF-1) signaling pathway (AID 1224846; active means well fitted activation curve with a large enough effect in the signal ratio in the repeat runs, not every such curve was filed as active; the % refers to the signal ratio)
Procedure, shortened: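 A low-serum medium (0.5% dialyzed FBS) holding 2,000 HRE-bla ME-180 cells per well is preincubated for 5 hrs, dosed with compounds by pintool, and kept a further 17 hrs at 37C, 5% CO2 before CCF4-AM FRET detection of beta-lactamase.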

[3] = qHTS assay to identify small molecule agonists of H2AX - cell viability counter screen (AID 1224847; calls by dose curve; further: top concentration of the series differs between compounds; nearly all actives have a fitted effect of over 30% in size)
Procedure, shortened: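 CHO-K1 cells plated overnight at 37C, then exposed 3 h at 37C to compounds at 15 concentrations (0.76% DMSO final). Viability by CellTiter-Glo luminescence after 30 min at room temperature.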

[4] = qHTS RealTime-Glo MT Cell Viability Assay in HepG2 cells - 24 hour (AID 1224867); further: nearly all actives have a fitted effect of over 50% in size
Procedure, shortened: (§1)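 Compound treatment began 5 h after plating HepG2 cells (600/well) with NanoLuc luciferase and prosubstrate. Plates stayed at 37 C for 40 h; luminescence was captured at six time points, 0 h through 40 h.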

[5] = qHTS RealTime-Glo MT Cell Viability Assay in HEK293 cells - 32 hour (AID 1224868); further: nearly all actives have a fitted effect of over 50% in size; further: potency means the concentration at half of the fitted maximal effect
Procedure, shortened: (§2)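 Quantitative high-throughput screen of the Tox21 10K library in HEK293: cells and RealTime-Glo reagents plated together, compound added at 5 h, luminescence monitored through 40 h at 37 C.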

[6] = A CellTox Green Cytotoxicity Assay to monitor cytotoxicity in HEK293 cells - 0 hour (AID 1224869); further: nearly all actives have a fitted effect of over 50% in size
Procedure, shortened: (§3)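 Fluorescence intensity, read at 0, 8, 16, 24, 32 and 40 h of compound treatment, reflected dye binding to DNA of dead HEK293 cells; compounds (23 nL, DMSO) were added 5 h after plating cells with reagent.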

[7] = qHTS RealTime-Glo MT Cell Viability Assay in HepG2 cells - 40 hour (AID 1224870); further: nearly all actives have a fitted effect of over 50% in size
Procedure, shortened: (§4)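 HepG2 cells mixed with RealTime-Glo MT reagents (NanoLuc plus cell-permeant prosubstrate) were seeded at 600 cells/well, incubated 5 h at 37 C/5% CO2, then pinned with compounds in DMSO; nonlytic luminescence tracked viability during 40 h treatment.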

[8] = A CellTox Green Cytotoxicity Assay to monitor cytotoxicity in HEK293 cells - 40 hour (AID 1224871); further: nearly all actives have a fitted effect of over 45% in size
Procedure, shortened: as §3

[9] = qHTS RealTime-Glo MT Cell Viability Assay in HEK293 cells - 16 hour (AID 1224872)
Procedure, shortened: as §2

[10] = qHTS RealTime-Glo MT Cell Viability Assay in HepG2 cells - 8 hour (AID 1224873); further: nearly all actives have a fitted effect of over 55% in size
Procedure, shortened: as §4

[11] = A CellTox Green Cytotoxicity Assay to monitor cytotoxicity in HEK293 cells - 24 hour (AID 1224875); further: nearly all actives have a fitted effect of over 45% in size
Procedure, shortened: as §3

[12] = A CellTox Green Cytotoxicity Assay to monitor cytotoxicity in HepG2 cells - 16 hour (AID 1224876); further: nearly all actives have a fitted effect of over 45% in size
Procedure, shortened: (§5)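 Using 1536-well format, dye-containing HepG2 suspension was seeded, allowed 5 h at 37 C/5% CO2, dosed by pintool with compounds, positive and negative controls, and imaged for fluorescence across 40 h.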

[13] = A CellTox Green Cytotoxicity Assay to monitor cytotoxicity in HepG2 cells - 24 hour (AID 1224878); further: nearly all actives have a fitted effect of over 45% in size
Procedure, shortened: as §5

[14] = A CellTox Green Cytotoxicity Assay to monitor cytotoxicity in HepG2 cells - 40 hour (AID 1224879); further: nearly all actives have a fitted effect of over 40% in size; further: potency means the concentration at half of the fitted maximal effect
Procedure, shortened: as §5

[15] = qHTS assay to identify small molecule antagonists of the estrogen related receptor (ERR) signaling pathway from Tox21 library (AID 1224848); further: nearly all actives have a fitted effect of over 50% in size; further: potency means the concentration at half of the fitted maximal effect
Procedure, shortened: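 Screening used an ERR reporter line supplied by NTP, exposed for 18 h at 37 C to library compounds delivered in DMSO. Signal was luciferase luminescence developed with ONE-Glo at room temperature for 30 min.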

[16] = qHTS assay to identify small molecule agonists of the estrogen related receptor (ERR) signaling pathway from Tox21 library (AID 1224849; calls by dose curve; further: nearly all actives have a fitted effect of over 15% in size); conditions: ERR reporter cell line, ONE-Glo luciferase, 18 h
Procedure, shortened: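 Screening used an NTP-provided ERR luciferase cell line. Compounds in DMSO were added 6 h after seeding and left 18 h at 37 C before a 30 min ONE-Glo step and luminescence reading.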

[17] = qHTS RealTime-Glo MT Cell Viability Assay in HepG2 cells - 32 hour (AID 1224877); further: nearly all actives have a fitted effect of over 55% in size
Procedure, shortened: as §1

[18] = qHTS assay to identify small molecule agonists of H2AX (AID 1224845; active means well fitted activation curve with a large enough effect in the signal ratio in the repeat runs, not every such curve was filed as active; the % refers to the signal ratio)
Procedure, shortened: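 Wild-type CHO-K1 cells plated overnight, then exposed 3 hr at 37C to compounds at 15 concentrations (0.76% DMSO). Lysed, then HTRF anti-pH2AX(S139)-cryptate/anti-H2AX-d2 detection after 24 hr at room temperature; emissions 665 and 620 nm.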

[19] = qHTS RealTime-Glo MT Cell Viability Assay in HEK293 cells - 40 hour (AID 1224874); conditions: RealTime-Glo luminescence; max response: stronger effect = lower value; further: nearly all actives have a fitted effect of over 50% in size
Procedure, shortened: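 Viable HEK293 cells reduce a cell-permeant prosubstrate; the product diffuses out and is consumed by NanoLuc in the medium to give light. Compounds went in after a 5 h incubation and plates were read over the treatment course.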

[20] = qHTS assay to identify small molecule agonists of the hypoxia (HIF-1) signaling pathway - cell viability counter screen (AID 1224844; calls by dose curve; further: nearly all actives have a fitted effect of over 50% in size; further: potency means the concentration at half of the fitted maximal effect)
Procedure, shortened: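 Cells (HRE-bla ME-180, 2,000 per well) sat 5 hrs at 37C, got compound for 17 hrs, were read for CCF4-AM FRET, and were finally lysed with CellTiter-Glo for a 30 min room-temperature luminescence read.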
On the % scale 0 is the no-effect control and ±100 the full control effect.

Nc1ccc([As](=O)(O)O)cc1
inactive: Potency [1] | outcome [2] | Potency [3] | outcome [4] | Potency [5] | Potency [6] | outcome [7] | Potency [8] | outcome [9] | outcome [10] | Potency [11] | Potency [12] | Potency [13] | Potency [14]

O=C(O)Cc1ccccc1
inactive: outcome [2] | Potency [3] | Potency [15] | activity change, positive = activation ([16]; at 42.5 µM (top of the series)) -0.0869% | activity change, positive = activation ([16]; at 92.4 µM (top of the series)) -3.48% | outcome [4] | Potency [5] | Potency [6] | Potency [8] | outcome [9] | outcome [10] | Potency [12] | outcome [17] | Potency [13] | Potency [14]

COS(=O)(=O)OC
inactive: Potency [18] | outcome [2] | Potency [3] | outcome [4] | Potency [5] | Potency [6] | outcome [7] | Potency [8] | outcome [9] | outcome [10] | max response [19] 1.63% and 22.3% | Potency [12] | outcome [17] | Potency [13] | Potency [14]

C[C@H]1C(=O)O[C@@H]2CCN3CC=C(COC(=O)[C@](C)(O)[C@]1(C)O)[C@H]23
inactive: Potency [1] | Potency [3] | outcome [4] | Potency [5] | Potency [6] | outcome [7] | Potency [8] | outcome [9] | outcome [10] | Potency [12] | Potency [13] | Potency [14]

CCCOC(=O)c1ccccc1C(=O)OCCC
inactive: outcome [2] | Potency [3] | outcome [4] | Potency [5] | Potency [6] | outcome [7] | Potency [8] | outcome [9] | outcome [10] | max response [19] 0.157% and 0.878% | Potency [12] | Potency [13] | Potency [14]

COP(=S)(OC)SCN1C(=O)c2ccccc2C1=O
inactive: Potency [1] | outcome [2] | Potency [3] | outcome [4] | Potency [5] | Potency [6] | Potency [8] | outcome [9] | outcome [10] | max response [19] 11.4% and 4.29% and 1.87% | Potency [11] | Potency [12] | Potency [13] | Potency [14]

N#Cc1cccc(C#N)c1
inactive: Potency [1] | outcome [2] | Potency [3] | outcome [4] | Potency [5] | Potency [6] | Potency [8] | outcome [9] | outcome [10] | max response [19] 2.43% and 3.42% | Potency [11] | Potency [12] | Potency [13] | Potency [14]

C=CC(=O)OCCCCCC(C)C
inactive: Potency [1] | outcome [2] | Potency [3] | outcome [4] | Potency [5] | Potency [6] | outcome [7] | Potency [8] | outcome [9] | outcome [10] | max response [19] -0.829% and 3.33% | Potency [12] | outcome [17] | Potency [13] | Potency [14]

COc1cc(-c2ccc(N)c(OC)c2)ccc1N
inactive: outcome [2] | Potency [3] | outcome [4] | Potency [6] | Potency [8] | outcome [9] | outcome [10] | Potency [11] | Potency [12] | outcome [17] | Potency [13] | Potency [14]
inactive and 37.1 µM (active): Potency [5]
inactive and 46.3 µM (active): Potency [15]

COP(=S)(OC)Oc1ccc(SC)c(C)c1
inactive: Potency [18] | outcome [2] | Potency [3] | outcome [4] | Potency [5] | Potency [6] | outcome [7] | Potency [8] | outcome [9] | outcome [10] | Potency [12] | Potency [13] | Potency [14]

CN(C)C(=O)Nc1cccc(C(F)(F)F)c1
inactive: Potency [1] | outcome [2] | Potency [3] | outcome [4] | Potency [5] | Potency [6] | Potency [8] | outcome [9] | outcome [10] | max response [19] -22.8% and -6.94% | Potency [11] | Potency [12] | Potency [13] | Potency [14]

COC(=O)Nc1cccc(OC(=O)Nc2cccc(C)c2)c1
inactive: Potency [20] | Potency [18] | outcome [2] | Potency [3] | Potency [15] | outcome [4] | Potency [5] | Potency [6] | outcome [7] | Potency [8] | outcome [9] | outcome [10] | max response [19] 3.85% and -5.62% | Potency [11] | Potency [12] | Potency [13]
active: activity change, positive = activation ([16]; at 92.4 µM (top of the series)) 26.6% and 34.9% | Potency [14] 49 µM

CC12CC1(C)C(=O)N(c1cc(Cl)cc(Cl)c1)C2=O (stereo unspecified)
inactive: Potency [18] | outcome [2] | Potency [3] | outcome [4] | Potency [5] | Potency [6] | outcome [7] | Potency [8] | outcome [9] | outcome [10] | Potency [11] | Potency [12] | Potency [13] | Potency [14]

Cc1ccc(N=C=O)cc1N=C=O
inactive: outcome [2] | Potency [3] | Potency [15] | activity change, positive = activation ([16]; at 92.4 µM (top of the series)) 1.23% and -0.244% and 4.95% | outcome [4] | Potency [5] | Potency [6] | outcome [7] | Potency [8] | outcome [9] | outcome [10] | Potency [11] | Potency [12] | Potency [13] | Potency [14]
24.5 µM (active) and inactive: Potency [20]

CN(C)CCC#N
inactive: Potency [18] | outcome [2] | Potency [3] | outcome [4] | Potency [5] | Potency [6] | Potency [8] | outcome [9] | outcome [10] | max response [19] 6.53% and 12.6% | Potency [11] | Potency [12] | outcome [17] | Potency [13] | Potency [14]
